Screening results from PubChem.
Hits are enriched below; roughly 6% of the tested compounds scored in any of these assays.
D3 antag: blocks the human D3 dopamine receptor; max response, negative = inhibition, %; D3R cells, DiscoveRx beta-arrestin luminescence, antagonist mode; active compounds read low; P35462; hit rate 2.5% among 360,000; in the data active = max response below about -50%; inconclusive = no clear call, values can overlap the other calls
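Cells plated overnight at 1500 cells/well, then exposed to library compounds with dopamine controls for 90 minutes at 37 degrees C. DiscoveRx reagent added for 30–60 minutes at room temperature; luminescence read, quantitative HTS format.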
D1 potentiator: enhances dopamine response at the human D1 receptor. P21728. HEK293 TREx D1 cells, calcium flux, dopamine EC20 potentiation. potentiation, % at 10 µM. hit rate 0.036% among 360,000; in the data active = potentiation above about 30%
Target sequence (P21728 whole entry, looked up): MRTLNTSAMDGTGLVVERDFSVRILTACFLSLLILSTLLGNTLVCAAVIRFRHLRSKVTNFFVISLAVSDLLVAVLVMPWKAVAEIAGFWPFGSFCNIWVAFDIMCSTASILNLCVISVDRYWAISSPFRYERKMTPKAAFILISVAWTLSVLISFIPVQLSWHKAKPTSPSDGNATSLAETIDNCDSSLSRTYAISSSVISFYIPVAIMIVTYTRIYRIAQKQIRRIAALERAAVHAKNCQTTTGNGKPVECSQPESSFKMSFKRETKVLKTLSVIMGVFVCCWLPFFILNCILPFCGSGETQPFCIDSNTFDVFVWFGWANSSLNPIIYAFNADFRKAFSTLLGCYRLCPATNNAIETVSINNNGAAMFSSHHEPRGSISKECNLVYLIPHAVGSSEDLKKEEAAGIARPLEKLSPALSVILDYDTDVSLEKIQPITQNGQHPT
D1 antagonist: blocks dopamine activation of the human D1 receptor; AID 504652; P21728; hit rate 3.2% among 360,000; activity change, negative = inhibition, % at 10 µM; HEK293 TREx D1 cells, calcium flux, dopamine EC80; active compounds read low; in the data active = activity change below about -30%
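Compound effects on dopamine-evoked calcium signalling were measured in tetracycline-induced HEK293 Trex D1 cells. Dopamine at EC80 followed a 180 s compound pre-read, and fluorescence was tracked kinetically for 180 s more.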
D1 agonist: human D1 receptor agonism; HEK293 T-REx D1 cells, calcium flux, agonist mode; activation, % at 2 µM; hit rate 1% among 360,000; AID 504660; in the data active = activation above about 30%
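Agonism was scored from calcium flux recorded over 180 s (1 read/s) after pintool compound addition, following a 10-cycle baseline. Cells were inducible force-coupled HEK293 TREx D1, plated overnight at 30 C and loaded with no-wash calcium dye.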
D3 ag: activates the human D3 dopamine receptor. P35462. D3R DiscoveRx beta-arrestin cells, luminescence, 90 min. max activation, %. hit rate 0.58% among 410,000. AID 652048; in the data active = max activation above about 30%
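Cells at 1500/well, incubated overnight, then treated with pinned compounds (dopamine as control) for 90 min at 37 degrees C. DiscoveRx reagent added for 30 - 60 minutes at room temperature; luminescence read.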
Hits are given with their value; 0 = inactive; ? = inconclusive; - = no result given.

SMILES | D3 antag | D1 potentiator | D1 antagonist | D1 agonist | D3 ag
COc1ccccc1C(=O)Nc1ccc(N2CCN(Cc3ccccc3)CC2)cc1 | 0 | 0 | 0 | 0 | 0
N#Cc1cn(Cc2ccncc2)c(=O)[nH]c1=O | 0 | 0 | 0 | 0 | 0
O=C(CCN1CCN(c2ccccc2F)CC1)Nc1cccc(F)c1 | -63 | 0 | -43 | 0 | 0
CSCC(=O)N1CCCC(CO)(Cc2ccccc2C)C1 (stereo not drawn) | 0 | 0 | -53 | 0 | 0
COc1ccc(OC)c(CNC(=O)Cc2ccc(NC(=O)N3CCSc4ncccc43)cc2)c1 | - | 0 | 0 | 0 | 0
Cc1nc(-c2ccc(S(=O)(=O)N3CCN(c4ccccc4F)CC3)cc2)co1 | - | 0 | -34 | 0 | 0
CC(=O)Nc1ccc(S(=O)(=O)N(CCCN2CCOCC2)Cc2cccs2)cc1 | 0 | 0 | 0 | 0 | 0
COc1ccc(CNC(=O)CN(C2CCCCC2)S(C)(=O)=O)cc1 | 0 | 0 | -32 | 0 | 0
Cc1cn([C@H]2C[C@H](O)[C@@H](CNS(=O)(=O)N3CCCC3)O2)c(=O)[nH]c1=O | 0 | - | - | - | 0
Cc1ccc(Cn2c(C)c(CNCc3ccc(OC(C)C)cc3)c(C(=O)O)c2C)cc1 | - | 0 | 0 | 0 | 0
CCOc1ccccc1Nc1ccc2cc(S(=O)(=O)N3CCCCC3)ccc2n1 | - | 0 | 0 | 0 | 0
Cc1cccc(NC2=NCC(=O)N2CCc2ccccc2)c1 | 0 | 0 | -36 | 0 | 0
Cc1ccc(OCCNC(=O)c2cccc(S(=O)(=O)NCc3ccccc3)c2)cc1 | 0 | 0 | -35 | 41 | 0
Cc1cccc(CNC(=O)CCn2c(=O)c3cccn3c3ccc(F)cc32)c1 | - | 0 | 0 | 0 | 0
CCOC(=O)c1c(C)[nH]sc1=S | ? | 0 | 0 | 0 | 0
CCOc1ccc(CO[C@@H]2O[C@H](CO)[C@@H](O)[C@H](O)[C@H]2NC(C)=O)cc1OC | 0 | 0 | 0 | 0 | 0
C[C@@H]1CC=C[C@H]2[C@H]1C(=O)N(Cc1ccccc1)[C@H]2c1ccc(-c2ccoc2)cc1F | -62 | 0 | 0 | 0 | 0
COc1ccc(-c2cccc(C3CC=CC4C3C(=O)N(Cc3ccccc3)C4c3ccc(C(F)(F)F)cc3)c2)cc1 (stereo not drawn) | 0 | 0 | 0 | 0 | 0
CCC(C)(C)c1ccc(OCC(=O)Nc2ccncc2)cc1 | 0 | 0 | 0 | 44.8 | 0
COc1ccccc1NC(=O)c1ccc[n+]([O-])c1 | 0 | 0 | 0 | 0 | 0
CCN1CCc2nc3sc(C(=O)c4ccccc4)c(N)c3cc2C1 | - | 0 | 0 | 0 | 0
Cc1ccccc1-c1noc(CSc2nc3ccccc3[nH]2)n1 | - | 0 | 0 | 0 | 0
Cc1ccc(S(=O)(=O)NNc2nc3ccccc3nc2C(F)(F)F)cc1 | -54 | 0 | 0 | 0 | 0
Cc1ccc2nc(-c3ccc(NC(=O)CN4CCN(C(=O)c5ccco5)CC4)cc3)sc2c1 | 0 | 0 | 0 | 0 | 35.7
Cc1nnc(SCC(=O)NC2CCCc3c2cnn3-c2ccccc2F)o1 (stereo not drawn) | 0 | 0 | -39 | 0 | 0
SMILES | D3 antag | D1 potentiator | D1 antagonist | D1 agonist | D3 ag
COC(=O)COc1cccc(NS(=O)(=O)c2ccc(NC(C)=O)cc2)c1 | -64 | 0 | 0 | 0 | 0
Cc1ccc(O)c(C2=Nc3ccccc3N=C(c3cccc(F)c3)C2)c1 | - | 0 | 0 | 0 | -
CCCCCCC#Cc1cncc(C(=O)NNC(=O)Nc2cc(Cl)cc(Cl)c2)c1 | 0 | 0 | 0 | 0 | 0
CCCc1nc(SCC(=O)Nc2ccc(N3CCOCC3)cc2)c2ccccc2n1 | 0 | 0 | -36 | 0 | 0
COc1ccc(C(=O)NCC(C)(C)SCc2c(C)cc(C)cc2C)cc1 | 0 | 0 | -61 | 56 | 0
CN(C)CCNC(=O)c1ccc(-n2c(-c3ccccc3)cc3c2CCCC3)cc1 | - | 0 | 0 | 0 | 0
CN(C)c1cccc(C(=O)Nc2nc3ccccc3[nH]2)c1 | ? | 0 | 0 | 0 | 0
NC(=O)CS(=O)(=O)c1nc2ccccc2n1CC(=O)N1CCCCC1 | 0 | 0 | 0 | 0 | 0
COc1ccc(OC2C(=O)N(Cc3ccc4c(c3)OCO4)C2c2sccc2C)cc1 (stereo not drawn) | 0 | 0 | 0 | 0 | 34
Cc1cc(C)nc(N/N=C/C2=C(N3CCOCC3)C(=C/c3ccccc3)/CC2)n1 | 0 | 0 | -44.6 | 0 | 0
COC(=O)c1ccc(NC(=O)c2nn(C)c3c2COc2ccccc2-3)cc1 | - | 0 | 0 | 0 | 0
C/C=C(/C)C(=O)O[C@@H]1c2c(ccc3ccc(=O)oc23)OC(C)(C)[C@@H]1OC(=O)/C(C)=C\C | 0 | 0 | 0 | 0 | 47
COc1ccc(OCCN2CCC(C(=O)NC(c3ccc(F)cc3)c3ccc4ccccc4n3)CC2)cc1 (stereo not drawn) | -70 | - | - | - | 0
CCOc1ccc2nc(NC(=O)CS(=O)(=O)c3ccc(C)cc3)sc2c1 | 0 | 0 | 0 | 0 | 38
CC(=O)N1CCc2cc(S(=O)(=O)N3CCN(S(=O)(=O)c4c(F)cccc4F)CC3)ccc21 | - | 0 | 0 | 0 | -
COC(=O)c1ccc2c(=O)n(CCCCCC(=O)N3CCN(c4cc(C)ccc4C)CC3)c(=O)[nH]c2c1 | - | 0 | 0 | 0 | 0
C=CCn1c(C)cc(C(=O)CSc2nc3ccccc3[nH]2)c1C | 0 | 0 | 0 | 0 | 0
Cc1cccc(NC(=O)CCCn2c(=S)[nH]c3ccccc3c2=O)c1 | 0 | 0 | 0 | 0 | 47
Cn1c(Oc2ccc(F)cc2)nc2c1c(=O)n(Cc1ccccc1Cl)c(=O)n2C | - | 0 | 0 | 0 | 0
COc1ccc(C)cc1-n1nnc(S(=O)(=O)c2ccc(C)cc2)c1C | - | 0 | 0 | 0 | 0
Cc1nn(CC(=O)NC2CC2)c(=O)c2cc3ccccc3n12 | - | 0 | 0 | 0 | 0
COCCn1c(/C=C/c2ccccc2)nc2ccccc21 | 0 | 0 | -33.8 | 0 | 0
N#Cc1nc(Nc2ccc(C(F)(F)F)cc2)nc(NC2CCCC2)n1 | - | 0 | 0 | 0 | -
Cc1cccc(NC(=O)CSc2nc(-c3cccs3)cc(C(F)(F)F)c2C#N)c1C | - | 0 | 0 | 49 | 0
O=C1C2C3C=CC(C3)C2C(=O)N1c1ccc(Cc2ccncc2)cc1 (stereo not drawn) | 0 | 0 | 0 | 0 | 0
SMILES | D3 antag | D1 potentiator | D1 antagonist | D1 agonist | D3 ag
O=C1c2ccccc2-c2onc3c(Oc4ccccc4)cc(O)c1c23 | - | 0 | 0 | 0 | -
O=C(O)CC1SC(=Nc2ccc(O)cc2)NC1=O (stereo not drawn) | 0 | 0 | -31.1 | 0 | 0
N/C(=N\OC(=O)COc1ccc([N+](=O)[O-])cc1)c1cccnc1 | 0 | 38 | 0 | 0 | 0
COc1ccccc1CCN1COc2c(cc3c(C)c(C)c(=O)oc3c2C)C1 | - | 0 | -31 | 0 | 0
COc1cccc(N2CCN(Cc3ncc(-c4ccccc4)o3)CC2)c1 | -56 | 0 | 0 | 0 | 0
Cc1cccc(C)c1-n1nnnc1C(c1ccnc2ccccc12)N1CCN(C/C=C/c2ccccc2)CC1 (stereo not drawn) | -116 | - | - | - | 0
Brc1ccc(-c2csc(N3CCCCC3)n2)cc1 | - | 0 | 0 | 0 | -
